The target in assay [1] is Metallo-beta-lactamase type 2 (Klebsiella pneumoniae) (UniProt C7C422). As to the kind of experiment: qHTS to identify inhibitors of the New Delhi Metallo-beta-lactamase (NDM): assay validation screen against the NCATS LOPAC Collection (AID 1794843).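 Also: nitrocefin turnover by NDM-1 measured as 485 nm absorbance at plateau; % is scaled to controls: 0 for no effect and ±100 for the full control effect.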 An outline of the steps: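 NDM-1 at 2 nM final in 50 mM HEPES pH 7.0, 1 uM ZnSO4, 0.01% Tween20, preincubated with LOPAC compounds pinned in DMSO; 50 uM nitrocefin (stock) added. Hydrolysis read as absorbance at 485 nm in the plateau phase.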
Chain of Metallo-beta-lactamase type 2 (Klebsiella pneumoniae) (C7C422 whole entry, looked up): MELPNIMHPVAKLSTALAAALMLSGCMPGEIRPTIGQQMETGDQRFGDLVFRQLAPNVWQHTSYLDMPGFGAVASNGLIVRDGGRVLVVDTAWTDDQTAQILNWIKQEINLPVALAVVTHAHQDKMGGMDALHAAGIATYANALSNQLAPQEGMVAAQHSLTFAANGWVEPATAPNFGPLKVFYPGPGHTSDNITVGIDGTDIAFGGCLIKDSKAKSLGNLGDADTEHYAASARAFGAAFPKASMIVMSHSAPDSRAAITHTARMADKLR
(qHTS replaces the single test concentration by a dilution series.)

For assay [2], the target named is Glutathione peroxidase 1 (Homo sapiens) (UniProt P07203). As to the kind of experiment: Primary qHTS Assay for Inhibitors of Recombinant Selenoprotein Glutathione Peroxidase 1 (GPX1) (AID 1845191). Also: nearly all actives have a fitted effect of over 65% in size. Also: potency is read from the fitted curve at half-maximal effect. As to activity, negative = inhibition: % is scaled to controls: 0 for no effect and ±100 for the full control effect. The gist of the method: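 GPX1 10 nM, GR 100 nM, GSH 1 mM, NADPH 0.5 mM, CHP 0.5 mM (final). 30-min cpd preincubation, RT. Ex340/Em450 read t=0, t=15 min.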
Chain of Glutathione peroxidase 1 (Homo sapiens) (P07203 whole entry, looked up): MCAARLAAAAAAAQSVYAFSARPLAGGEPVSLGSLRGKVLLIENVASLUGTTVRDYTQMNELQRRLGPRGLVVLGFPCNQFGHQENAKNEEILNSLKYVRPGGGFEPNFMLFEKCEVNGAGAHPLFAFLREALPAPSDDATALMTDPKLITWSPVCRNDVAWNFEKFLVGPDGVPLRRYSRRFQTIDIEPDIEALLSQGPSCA
Assay [3] deals with Phospholipid hydroperoxide glutathione peroxidase GPX4 (Homo sapiens) (UniProt P36969). As to the kind of experiment: Primary qHTS Assay for Inhibitors of Recombinant Selenoprotein Glutathione Peroxidase 4 (GPX4) (AID 1845192). Also: nearly all actives have a fitted effect of over 65% in size. As to activity change, negative = inhibition: % is scaled to controls: 0 for no effect and ±100 for the full control effect. Particulars: outcome: dose series up to 50 µM unless noted. An outline of the steps:
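qHTS, GR-coupled: GPX4 200 nM + cpd 30 min RT → GSH 1 mM, NADPH 0.5 mM, GR 100 nM → CHP 0.5 mM start; fluor 340/450 at t0 and t15 min; no-enzyme wells as control.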

In assay [4] the target is Catechol O-methyltransferase (Homo sapiens) (UniProt P21964). Put plainly: Confirmatory Screen for Target Class Profiling of Small Molecule Inhibitors of Methyltransferases (AID 1745852; calls by dose curve). Particulars: MTase-Glo luminescence, SAH detection, recombinant enzyme; measured here: COMT max response; stronger effect = lower value.
Chain of Catechol O-methyltransferase (Homo sapiens) (P21964 whole entry, looked up): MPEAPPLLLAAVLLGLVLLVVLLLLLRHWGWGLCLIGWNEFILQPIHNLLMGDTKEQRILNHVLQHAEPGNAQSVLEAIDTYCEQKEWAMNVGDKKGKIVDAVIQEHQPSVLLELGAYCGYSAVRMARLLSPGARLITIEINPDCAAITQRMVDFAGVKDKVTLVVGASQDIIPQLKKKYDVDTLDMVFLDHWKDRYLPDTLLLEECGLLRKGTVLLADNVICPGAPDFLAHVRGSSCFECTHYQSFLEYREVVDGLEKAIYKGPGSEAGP
Assay [5] has as its target Guanidinoacetate N-methyltransferase (Homo sapiens) (UniProt Q14353). Described as above. Particulars: MTase-Glo luminescence, SAH detection, recombinant enzyme; at 57.3 µM (top of the series).
Assay [6] has as its target Nicotinamide N-methyltransferase (Homo sapiens) (UniProt P40261). Described as above. The note with it: MTase-Glo luminescence, SAH detection, recombinant enzyme; measured here: NNMT max response; stronger effect = lower value.
For assay [7], the target named is Phenylethanolamine N-methyltransferase (Homo sapiens) (UniProt P11086). The description is as above. Particulars: MTase-Glo luminescence, SAH detection, recombinant enzyme; measured here: PNMT max response; stronger effect = lower value.
Chain of Phenylethanolamine N-methyltransferase (Homo sapiens) (P11086 whole entry, looked up): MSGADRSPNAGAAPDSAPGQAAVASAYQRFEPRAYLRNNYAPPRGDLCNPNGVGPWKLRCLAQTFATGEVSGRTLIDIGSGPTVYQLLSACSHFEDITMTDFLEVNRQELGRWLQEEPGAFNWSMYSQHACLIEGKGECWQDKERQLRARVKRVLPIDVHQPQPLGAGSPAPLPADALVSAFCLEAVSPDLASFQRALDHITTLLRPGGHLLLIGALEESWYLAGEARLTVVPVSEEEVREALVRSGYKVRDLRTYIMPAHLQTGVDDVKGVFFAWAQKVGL
A short description of assay [8]: qHTS profiling for inhibitors of Plasmodium falciparum proliferation (AID 504749). Also: potency is read from the fitted curve at half-maximal effect.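 As to activity, negative = inhibition: 0% = DMSO vehicle and full inhibition = artemisinin control.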 As to all read-outs here: nearly all actives have a fitted effect of over 60% in size. The note with it: P. falciparum in erythrocytes, SYBR Green DNA, 72 h; for activity, negative = inhibition: at 28.7 µM (top of the series). An outline of the steps:
(§1)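 Quantitative HTS: compounds pinned into medium, infected erythrocytes added (0.3% parasitemia, 2.5% hematocrit), 72 h culture at 37 C under 5% CO2. Saponin/Triton lysis with SYBR Green I, overnight RT, then fluorescence read.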

A further assay deals with 3D7. The description is as above. The note with it: P. falciparum in erythrocytes, SYBR Green DNA, 72 h; series mostly up to 28.7 µM. The gist of the method: as §1
The subject of the next assay is 7G8. Described as above. The note with it: P. falciparum in erythrocytes, SYBR Green DNA, 72 h; series mostly up to 28.7 µM. An outline of the steps: as §1
The subject of the next assay is AS120. The description is as above. Particulars: P. falciparum in erythrocytes, SYBR Green DNA, 72 h; series mostly up to 28.7 µM. An outline of the steps:
as §1

Assay [9] in a line: NCATS anti-infectives library activity on HEK293 viability as a counter-qHTS vs the C. elegans viability qHTS (AID 1745854). Also: % is scaled to controls: 0 for no effect and ±100 for the full control effect. The gist of the method: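 Cytotoxicity counter-screen to a worm viability qHTS: CellTiter-Glo luminescence read 10 min after reagent addition. Compounds (final up to 41.7 uM, a 1:5 dilution series) incubated 24 hr at 37C with 1,500 HEK293 cells per well; digitonin control.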

For the next assay, the system named is AA1029. Put plainly: qHTS profiling for inhibitors of Plasmodium falciparum proliferation (AID 504749). Also: nearly all actives have a fitted effect of over 60% in size. Also: potency is read from the fitted curve at half-maximal effect.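 As to activity, negative = inhibition: 0% = DMSO vehicle and full inhibition = artemisinin control.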 The note with it: P. falciparum in erythrocytes, SYBR Green DNA, 72 h; series mostly up to 28.7 µM. An outline of the steps: as §1
Another assay has as its system ATS189. The description is as above. The note with it: P. falciparum in erythrocytes, SYBR Green DNA, 72 h; series mostly up to 28.7 µM. An outline of the steps: as §1
Another assay has as its system ATS95. Described as above. Particulars: P. falciparum in erythrocytes, SYBR Green DNA, 72 h; series mostly up to 28.7 µM. An outline of the steps:
as §1

Assay [10] has as its target Luciferin 4-monooxygenase (Photinus pyralis) (UniProt P08659). Put plainly: Primary firefly luciferase (FLuc) qHTS assay for identification of artifact compounds. (AID 1845220).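 Also: plate controls were DMSO vehicle for no effect and no enzyme for full effect; nearly all actives have a fitted effect of over 60% in size.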 The gist of the method:
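In this counter-screen for luciferase artifacts, test compounds met substrate (10 uM each luciferin and ATP) before 10 nM enzyme started the reaction. Light output was measured 5 min later.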

The test system of assay [11] is Nanoluciferase (engineered Oplophorus gracilirostris luciferase). As to the kind of experiment: Primary Nanoluciferase (NLuc) qHTS assay for identification of artifact compounds. (AID 1845222).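 Also: NLuc secreted into diluted conditioned medium of S16 cells.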 An outline of the steps: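 Using secreted nanoluciferase in S16 culture medium (0.22 um filtered, 1:55 dilution), compounds were preincubated 15 min at RT. Signal was generated with Nano-Glo reagent (1:100) over 5 min.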

Values joined by “and” are separate entries in the source; they are usually repeats but may differ in a detail not shown here. Identical values can stand only once. Inconclusive results are not listed. Active and inactive are the calls of the source. Unless noted, calls follow the shape of the dose curve; as a rule, active = well fitted curve in the direction sought with a large enough effect; inconclusive = small, poorly fitted or top-dose-only effect, or another doubt; inactive = no such curve, though single readings can be large; an effect the other way counts as inactive or inconclusive.

Chain of Nicotinamide N-methyltransferase (Homo sapiens) (P40261 whole entry, looked up): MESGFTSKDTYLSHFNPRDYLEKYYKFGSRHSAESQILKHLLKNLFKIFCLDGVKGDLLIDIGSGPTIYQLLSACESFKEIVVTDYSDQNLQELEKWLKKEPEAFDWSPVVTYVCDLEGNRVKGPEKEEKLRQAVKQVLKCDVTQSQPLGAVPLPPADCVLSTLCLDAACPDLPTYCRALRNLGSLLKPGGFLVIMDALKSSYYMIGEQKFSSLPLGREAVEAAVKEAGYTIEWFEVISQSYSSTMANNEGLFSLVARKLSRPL
Chain of Phospholipid hydroperoxide glutathione peroxidase GPX4 (Homo sapiens) (P36969 whole entry, looked up): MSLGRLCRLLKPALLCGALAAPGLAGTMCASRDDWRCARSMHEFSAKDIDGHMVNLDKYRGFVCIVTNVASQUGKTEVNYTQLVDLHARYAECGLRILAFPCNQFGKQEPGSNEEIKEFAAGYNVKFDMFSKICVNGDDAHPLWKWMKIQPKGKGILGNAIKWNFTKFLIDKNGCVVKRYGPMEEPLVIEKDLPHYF

Consider `CC(C)NCC(O)c1cc(O)cc(O)c1` (stereo not given), for which the Potency entry in assay [1] and in assay [2] was “inactive” each time. Moreover, in [3], the outcome is “inactive”.
For `CO[C@@]1(NC(=O)CSCC#N)C(=O)N2C(C(=O)O)=C(CSc3nnnn3C)CS[C@@H]21`, the Potency entry in assay [1] is “inactive”. Further, the Potency in [2] is 4.04 µM (active) and 25.1 µM (active). Moreover, the outcome in assay [3] was “inactive”.
`CCC(=O)c1ccc2c(c1)N(CCCN(C)C)c1ccccc1S2`: the activity in assay [4] was 6.41%; in [6], -51.8%; in assay [7], -2.93%. Moreover, in assay [5], the activity change, negative = inhibition was 4.3%. The Potency entry (in [1]; in [2]; with 3D7) was “inactive” throughout. For the same molecule, the outcome in [3] is “inactive”. For the same molecule, the activity, negative = inhibition in [8] (parasite line A) is -23.2% (inactive); in [8] (parasite line B) it was -3.51% (inactive).
`NC(N)=N/N=C/c1c(Cl)cccc1Cl`: the activity is -0.724% in assay [4], -52.2% in assay [6] and -1.71% in assay [7]. Besides, the activity change, negative = inhibition in assay [5] is 0.25%. Also, the Potency entry (in assay [1]; in assay [2]; with 3D7; in the assay on AS120) was “inactive” in each case. Further, the outcome in assay [3] was “inactive”. The Potency in the assay on 7G8 is 11.2 µM (active).
Turning to `OCCN1CCN(CCCN2c3ccccc3C=Cc3ccccc32)CC1`, the outcome in [9] and in [3] was “inactive” each time. The Potency entry in assay [1] and in assay [2] was “inactive” each time. In addition, the Potency in assay [8] (parasite line A) was 8.91 µM (active); in [8] (parasite line B) it was 11.2 µM (active); with 3D7, 11.2 µM (active); with 7G8, 2 µM (active); in the assay with AA1029, 4.47 µM (active); with AS120, 4.47 µM (active). Further, the Potency in the assay on ATS189 and in the assay on ATS95 was 5.01 µM (active) each time.
Consider `CC1=C(C)C(=O)C(CCCCC#CCCCC#CCO)=C(C)C1=O`, for which the activity was 4.09% in [4], -9.42% in assay [6] and 5.31% in [7]. The activity change, negative = inhibition in [5] amounted to 4.63%. Also, the Potency entry in [1] and in [2] was “inactive” each time. Further, the outcome in assay [3] is “inactive”. Further, the Potency is 11.2 µM (active) in [8] (parasite line A), 12.6 µM (active) with 3D7, 2.51 µM (active) in the assay on 7G8 and 6.31 µM (active) with AS120.
Turning to `COC(=O)[C@H]1[C@H]2C[C@@H]3c4[nH]c5cc(OC)ccc5c4CCN3C[C@H]2C[C@@H](OC(=O)c2cc(OC)c(OC)c(OC)c2)[C@@H]1OC`, the outcome in [10] and in assay [11] was “inactive” each time.
In the case of `NC/C=C/C(=O)O`, the Potency result (in [1]; in assay [2]; with 3D7; in the assay with 7G8; with AA1029; in the assay on AS120) was “inactive” each time. Moreover, the Potency entry in the assay with ATS189 and in the assay on ATS95 was “inactive” each time. The outcome in assay [3] was “inactive”. In addition, the activity, negative = inhibition in assay [8] (parasite line A) was 13.5% (inactive); in [8] (parasite line B) it was 11.1% (inactive).
Regarding `CCN(CC)CCNC(=O)c1ccc(NC(C)=O)cc1`, the Potency result (in assay [1]; in assay [2]; with 3D7; with 7G8; in the assay with AA1029; in the assay on AS120) was “inactive” in each case. Besides, the Potency entry in the assay with ATS189 and with ATS95 was “inactive” throughout. In [3], the outcome was “inactive”. The activity, negative = inhibition was 9.9% (inactive) in [8] (parasite line A) and 23.7% (inactive) in assay [8] (parasite line B).
In the case of `O=C(O)CCCCCCCC(=O)O`, the Potency entry (in assay [1]; in [2]; in the assay on 3D7; in the assay on 7G8; in the assay on AA1029; in the assay with AS120) was “inactive” in each case. Further, the Potency entry with ATS189 and with ATS95 was “inactive” in each case. The outcome in assay [3] was “inactive”. For the same molecule, the activity, negative = inhibition was 9.73% (inactive) in assay [8] (parasite line A) and 11.2% (inactive) in assay [8] (parasite line B).
On to `CC(=O)OCC1=C(C(=O)O)N2C(=O)[C@@H](NC(=O)Cc3cccs3)[C@H]2SC1`, for which the Potency result (in assay [1]; in the assay with 3D7; in the assay on 7G8; with AA1029; in the assay with AS120; with ATS189) was “inactive” each time. The Potency result with ATS95 is “inactive”. Also, the Potency in [2] is 10.1 µM (active). Moreover, the outcome in [3] was “inactive”. Moreover, the results for the activity, negative = inhibition in assay [8] (parasite line A) and in assay [8] (parasite line B) were 5.33% (inactive) and 13.1% (inactive), respectively.
